KCNQ2 enhance – potentiators of rat KCNQ2 potassium channel; B-score at 10 µM; 310,000 tested, 0.54% active; Potassium voltage-gated channel subfamily KQT member 2 (Rattus norvegicus), O88943; CHO-K1 KCNQ2, FluxOR thallium flux fluorescence; stronger effect = higher value;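 active means fluorescence ratio B-score at least 3 SD of library B-scores, with initial fluorescence B-score within 3 of them, cut at about 5.3 in these data; same plate scores as AID 2156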;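 further: B-score of peak minus minimum over baseline fluorescence ratio after K+ and Tl+ stimulus; positive B-score means potentiation of KCNQ2 with more thallium influx and brighter signal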
KCNQ2 inh – rat KCNQ2 potassium channel inhibitors, primary screen, cell-based, CHO-K1, FluxOR thallium flux, B-score; Potassium voltage-gated channel subfamily KQT member 2 (Rattus norvegicus), O88943; 20 min; stronger effect = lower value; B-score at 10 µM; 310,000 tested, 1.1% active;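 active means fluorescence ratio B-score at most minus 3 library SDs, with starting brightness B-score within 2 library SDs, cut at about -5.5 in these data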
Kir21 conf inh – mouse Kir2.1 channel blockers, retest, confirmation, cell-based, FluxOR thallium flux, duplicate; shares compounds with KCNQ2 enhance; Kir2.1-expressing cells, FluxOR thallium flux fluorescence; stronger effect = lower value; AID 2032, 2009; 2,300 tested, 41% active; Tl flux remaining, % of negative control (stronger effect = lower value), % at 10 µM;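 active means Primary-screen hit whose thallium flux fell at least 3 control SD below untreated wells in both duplicates, with normal baseline fluorescence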;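 further: 0% = blank wells without stimulus and 100% = stimulated no-compound controls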
HEK293 ctr – counter-screen for Kir2.1 inhibitors: effect in parental HEK293 cells; FluxOR signal as % of negative control (100 = no effect), % at 10 µM; shares compounds with KCNQ2 enhance; FluxOR thallium flux fluorescence; 0% = unstimulated blank wells; 2,300 tested, 19% active;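 active means dye signal at least 3 control SD above or below untreated wells in both duplicates, raw fluorescence within 3, either direction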;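 further: percent is based on the flux ratio of peak minus minimum fluorescence over baseline F0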
CHO-K1 ctr – nonspecific thallium flux increase in parental CHO-K1, confirmation, counter-screen for KCNQ2 potentiator project, cell-based, FluxOR thallium flux, duplicate | shares compounds with KCNQ2 enhance | parental CHO-K1 cells, FluxOR thallium flux fluorescence; zero = vehicle mean+3SD, 100% = vehicle-minus-blank window | activity increase over 3SD of controls, % at 10 µM | 1,200 tested, 43% active | AID 2282, 2010;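 active means signal rise of at least 3 SD above the untreated control mean, in both duplicate wells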;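 further: counter screen of KCNQ2 potentiator hits so any rise reflects channel-independent effects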
KCNQ1 pot spec – human KCNQ1 channel potentiation off-target, confirmation, selectivity assay for KCNQ2 potentiator project, cell-based, CHO, FluxOR thallium flux | CHO KCNQ1 stable, FluxOR thallium flux fluorescence; beyond 3SD, as % of vehicle-control signal | activation over 3SD threshold, % at 10 µM | shares compounds with KCNQ2 enhance | AID 2283, 2010 | 1,200 tested, 28% active;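 active means fluorescence ratio rise of at least 3 SD of vehicle wells above their mean, in both replicate wells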;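 further: 0% = vehicle mean plus 3 SD and 100% = vehicle minus unstimulated blank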
KCNQ2 pot conf – rat KCNQ2 channel potentiators, confirmation, cell-based, CHO, FluxOR thallium flux, duplicate. CHO-KCNQ2 cells, FluxOR thallium flux fluorescence. shares compounds with KCNQ2 enhance. AID 2287, 2010. potentiation, less the hit threshold, % at 10 µM. 1,200 tested, 68% active;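 active means fluorescence ratio rising 3 SD or more over the vehicle control mean in both replicates, plus primary screen hit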;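 further: peak minus minimum thallium fluorescence divided by baseline after K/Tl stimulus; 0% = vehicle mean plus 3 SD and 100% = vehicle minus unstimulated blank difference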
Kir2-1 sel – mouse Kir2.1 channel activation off-target, confirmation, selectivity assay for KCNQ2 potentiator project, cell-based, HEK293, FluxOR thallium flux | activity over 3SD threshold, % at 10 µM | 1,200 tested, 2% active | HEK293 Kir2.1, FluxOR thallium flux fluorescence | shares compounds with KCNQ2 enhance | AID 2345, 2010;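 active means fluorescence ratio rise of at least 3 SD above the vehicle-control mean, seen in both replicates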;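 further: 0% = vehicle mean plus 3 SD and 100% = vehicle minus no-stimulus blank window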
KCNQ2 W236L pot – potentiators of retigabine-insensitive KCNQ2 W236L, mechanism study for KCNQ2 potentiator project, cell-based, rat KCNQ2 W236L, CHO, automated patch clamp | shares compounds with KCNQ2 enhance | automated patch clamp current | current increase over 3SD of negative controls (%), stronger effect = higher value, % at 25 µM | 940 tested, 10% active;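 active means current increase at least 3 SD of the untreated controls above them in both duplicate recordings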
Target sequence (O88943 whole entry W236L, looked up): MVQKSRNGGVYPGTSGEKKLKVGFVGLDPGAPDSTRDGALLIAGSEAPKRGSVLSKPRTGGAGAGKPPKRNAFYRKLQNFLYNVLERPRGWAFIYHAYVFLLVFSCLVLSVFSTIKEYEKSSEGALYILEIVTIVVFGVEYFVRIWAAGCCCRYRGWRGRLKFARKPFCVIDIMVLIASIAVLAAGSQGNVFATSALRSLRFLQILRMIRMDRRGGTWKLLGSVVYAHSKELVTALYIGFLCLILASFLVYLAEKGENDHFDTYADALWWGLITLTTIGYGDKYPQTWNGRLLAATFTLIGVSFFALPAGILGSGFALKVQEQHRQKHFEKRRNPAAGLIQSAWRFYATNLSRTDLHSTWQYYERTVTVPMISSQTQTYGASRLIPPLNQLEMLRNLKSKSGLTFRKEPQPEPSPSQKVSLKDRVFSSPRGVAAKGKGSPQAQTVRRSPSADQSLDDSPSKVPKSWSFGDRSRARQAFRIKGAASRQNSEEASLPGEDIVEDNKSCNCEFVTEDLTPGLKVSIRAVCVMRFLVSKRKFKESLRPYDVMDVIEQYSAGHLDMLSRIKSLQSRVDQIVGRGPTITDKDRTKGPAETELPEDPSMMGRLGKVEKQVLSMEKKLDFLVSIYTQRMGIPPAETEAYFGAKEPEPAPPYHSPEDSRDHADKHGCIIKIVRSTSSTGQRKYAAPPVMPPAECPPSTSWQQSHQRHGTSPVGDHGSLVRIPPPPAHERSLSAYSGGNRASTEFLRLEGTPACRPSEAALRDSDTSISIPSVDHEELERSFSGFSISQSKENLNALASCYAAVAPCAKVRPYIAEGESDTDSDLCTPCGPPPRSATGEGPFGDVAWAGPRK
* marks the source's active call; other numbers are inactive results; i = inactive; · = not tested or not shown. A selection: hits, their analogues and other compounds. The true share with any hit is near 1.6%.

SMILES | KCNQ2 enhance | KCNQ2 inh | Kir21 conf inh | HEK293 ctr | others
COCCNC(=O)/C(C#N)=C/c1cccs1 | · | i | · | ·
Cc1ccc(-n2cc(CNCCCn3cccn3)c(-c3cccc(C)c3)n2)cc1 | · | i | · | ·
CCCNS(=O)(=O)/C=C/c1ccccc1 | 1.2 | i | · | ·
O=C(Nc1cccc(N2C(=O)C3CCCCC3C2=O)c1)c1ccccc1 (stereo not given) | 2.1 | i | · | ·
C=CCN1C(=O)C(CC(=O)O)SC1=Nc1ccc(C)cc1 (stereo not given) | 0.98 | i | · | ·
CN1CCN(C2=Cc3ccccc3Sc3cc(F)ccc32)CC1 | · | i | 57%* | i
CCCCN(C)CCNC(=O)CN1C(=O)CSc2ccc(S(=O)(=O)N3CCCC3)cc21 | 0.14 | i | · | ·
CN(CC(=O)Nc1ccc(F)cc1Cl)Cc1cccs1 | · | i | · | ·
O=C(NNC(=O)c1ccccc1OCc1ccc(F)cc1)c1ccncc1 | 6.1* | i | i | i | CHO-K1 ctr=23*;KCNQ1 pot spec=-9;KCNQ2 pot conf=-23;Kir2-1 sel=-33
C[C@H](NC(=O)N1CCn2c1nc1ccccc12)C(=O)NCc1ccc(F)cc1 | 0.32 | i | · | ·
Cc1ccc(C2CC(=O)NC(SCc3ccccc3)=C2C#N)o1 (stereo not given) | · | i | 44%* | i
CN(C(=O)C(C)(C)C)C1c2c(ccc3ccccc23)OCC1CO (stereo not given) | · | i | · | ·
CCCCn1c(N)c(N(CC)C(=O)CSc2nnnn2-c2cc(C)ccc2C)c(=O)[nH]c1=O | · | i | · | ·
CC1CCCCN1S(=O)(=O)c1ccc(S(=O)(=O)NCCc2ccncc2)cc1 (stereo not given) | 0.55 | i | · | ·
CCOC(=S)NC(=O)c1sc2ccccc2c1Cl | 21* | i | i | 356%* | CHO-K1 ctr=-2;KCNQ1 pot spec=-6;KCNQ2 pot conf=62*;Kir2-1 sel=-37;KCNQ2 W236L pot=i
CC(=O)Nc1nc(-c2cccc3ccccc23)cs1 | 0.01 | i | · | ·
CS(=O)(=O)N(CC(=O)N1CCc2ccccc2C1)c1ccc(Cl)cc1F | · | i | · | ·
CCOC(=O)c1nn(-c2ccccc2C)c(=O)cc1OCC(=O)Nc1cccc(OC)c1 | 0.18 | i | · | ·
Cc1cc(NC(=O)c2ccccc2C)n(-c2cccc(F)c2)n1 | · | i | · | ·
CSc1nnc(NC(=O)c2nc(S(=O)(=O)Cc3cccc(C)c3)ncc2Cl)s1 | 13* | i | · | · | CHO-K1 ctr=-9;KCNQ1 pot spec=4.6*;KCNQ2 pot conf=84*;Kir2-1 sel=-62;KCNQ2 W236L pot=35%*
O=S(=O)(c1ccccc1F)N1CCCc2ccccc21 | 0.02 | i | 60%* | i
CCOc1cc(CNCC(C)C)cc(Cl)c1OCc1ccccc1 | · | i | 20%* | i
CCOC(=O)C1(CCOc2ccccc2)CCN(Cc2ccc(O)cc2)CC1 | 1.6 | i | · | ·
COc1cccc(C(=O)NC23CC4CC(CC(C4)C2)C3)c1 | 0.94 | i | · | ·
CCCCCC(O)(c1ccc(OC)cc1)C(CN1CCOCC1)c1ccccc1 (stereo not given) | 6.2* | i | i | i | CHO-K1 ctr=62*;KCNQ1 pot spec=-13;KCNQ2 pot conf=-2;Kir2-1 sel=-29;KCNQ2 W236L pot=i
SMILES | KCNQ2 enhance | KCNQ2 inh | Kir21 conf inh | HEK293 ctr | others
CC1=NOC(=O)/C1=C\c1ccc(-c2ccc(Br)cc2C(=O)O)o1 | 1.2 | i | · | ·
COc1ccccc1OCC#CCNC1CCCCC1C (stereo not given) | · | i | · | ·
Cc1cccc(C)c1OCC(O)CN1CCc2ccccc2C1 (stereo not given) | · | i | · | ·
COc1cc(NC(=S)N2CCCCC2C)c(OC)cc1Cl (stereo not given) | · | i | · | ·
Cc1c(C(=O)Nc2ccc(S(=O)(=O)N3CCOCC3)cc2)cccc1[N+](=O)[O-] | · | i | · | ·
COc1ccc(Br)cc1/C(C)=N/NC1=NCCN1 | 0.2 | i | · | ·
CCc1cc2c(=O)n(CCC(C)C)c(=S)[nH]c2s1 | 17* | i | i | 371%* | CHO-K1 ctr=14*;KCNQ1 pot spec=-5;KCNQ2 pot conf=57*;Kir2-1 sel=-5;KCNQ2 W236L pot=i
Cc1ccccc1N(CC(=O)NCC1CCCO1)C(=O)CNS(=O)(=O)c1ccc(F)cc1 (stereo not given) | 0.5 | i | · | ·
Cc1ccc(C(=O)NCCN2C3=NC[C@H](C(C)C)N3C[C@H]2Cc2ccc(O)cc2)cc1Br | · | i | · | ·
C=CCC1(/C=N/O)CCOC(C)(C)C1 (stereo not given) | 1.5 | i | · | ·
Cc1ccc(NC(=O)CCOc2ccccc2)c(C)c1 | 6* | i | i | i | CHO-K1 ctr=-6;KCNQ1 pot spec=49*;KCNQ2 pot conf=5.5*;Kir2-1 sel=-22;KCNQ2 W236L pot=i
CCc1nc(SCC(=O)N2CCN(c3ccccc3)CC2)c2oc3ccccc3c2n1 | · | i | · | ·
CCOC(=O)/C(=C\Nc1ccccc1C(F)(F)F)Sc1ncc(C(F)(F)F)cc1Cl | · | i | · | ·
COc1ccc(CN2CCCN(S(=O)(=O)c3ccc(Br)cc3)CC2)cc1 | · | i | 56%* | i
CC(C)(CO)NCc1ccccc1OCC(=O)Nc1ccccc1 | · | i | · | ·
Cc1cc(C(=O)CCC(=O)N2CCN(S(=O)(=O)c3ccccc3)CC2)c(C)s1 | 6.2* | i | i | i | CHO-K1 ctr=-14;KCNQ1 pot spec=-14;KCNQ2 pot conf=11*;Kir2-1 sel=-32;KCNQ2 W236L pot=i
CCS(=O)(=O)n1nc(-c2ccccc2)nc1NCc1ccco1 | 0.01 | i | · | ·
CCCCCCCCCCOC(=O)Cn1c(COc2cccc(C)c2)[n+](C)c2ccccc21 | 0.86 | i | i | i
CCOC(=O)C[N+]1(C)CCN(C(C)=O)CC1 | 0.66 | i | · | ·
CCn1cc(/C=N/NC(=O)c2ccc3c(c2)OCO3)c(C)n1 | 6.3* | i | i | i | CHO-K1 ctr=-12;KCNQ1 pot spec=-25;KCNQ2 pot conf=-20;Kir2-1 sel=-39
Cc1ccc(NC(=O)CNc2cccc(S(=O)(=O)N3CCCC3)c2)cc1F | 5.5* | i | i | i | CHO-K1 ctr=-36;KCNQ1 pot spec=-11;KCNQ2 pot conf=0;Kir2-1 sel=-48

Screens as filed in PubChem BioAssay.
